Screening data from PubChem.
Only some compounds are listed: those with a hit (about 18% of all), similar ones and a draw of the others.
CtBP-E1A inh: inhibitors of CtBP/E1A interaction; AlphaScreen GST-E1A/His-CtBP binding, 1536-well; active compounds read low; activity change, % (test concentration not listed); 0.49% of 340,000 active; in the data active means activity change below about -65%; inconclusive means mostly about -30% to -63%
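Steps: dispense buffer (Tris pH 8.0, NaCl 300 mM, TCEP 1 mM, BSA, Tween 20); add 5X protein mix (GST-E1A, His-CtBP, 125 nM each); pin 23 nL compound; 2 h at 37 °C, dark; add 5X beads (50 ug/mL); 1 h; read.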
Six1-Eya2 inh: inhibitors of human Six1/Eya2 interaction; Q15475+O00167; AlphaScreen GST-Six1/His-Eya2 binding, biochemical; active compounds read low; activity change, % (test concentration not listed); 0.56% of 360,000 active; in the data active means activity change below about -65%; inconclusive means mostly about -30% to -63%
Target sequence (O00167 whole entry, looked up): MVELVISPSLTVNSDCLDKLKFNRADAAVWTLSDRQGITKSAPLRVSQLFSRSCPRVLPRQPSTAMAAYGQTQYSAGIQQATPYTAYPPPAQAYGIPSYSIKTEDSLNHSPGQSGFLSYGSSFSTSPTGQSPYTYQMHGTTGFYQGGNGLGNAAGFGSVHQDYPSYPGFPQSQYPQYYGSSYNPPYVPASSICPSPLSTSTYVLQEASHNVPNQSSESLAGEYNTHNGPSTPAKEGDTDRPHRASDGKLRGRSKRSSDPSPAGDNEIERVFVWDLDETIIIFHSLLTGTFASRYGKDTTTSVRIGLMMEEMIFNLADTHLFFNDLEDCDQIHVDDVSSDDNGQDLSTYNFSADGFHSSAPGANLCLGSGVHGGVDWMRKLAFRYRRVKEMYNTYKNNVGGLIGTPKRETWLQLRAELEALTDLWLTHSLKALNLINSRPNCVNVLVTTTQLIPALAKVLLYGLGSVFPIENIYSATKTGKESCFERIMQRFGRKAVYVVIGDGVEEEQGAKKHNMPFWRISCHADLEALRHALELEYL
Target sequence (Q15475 whole entry, looked up): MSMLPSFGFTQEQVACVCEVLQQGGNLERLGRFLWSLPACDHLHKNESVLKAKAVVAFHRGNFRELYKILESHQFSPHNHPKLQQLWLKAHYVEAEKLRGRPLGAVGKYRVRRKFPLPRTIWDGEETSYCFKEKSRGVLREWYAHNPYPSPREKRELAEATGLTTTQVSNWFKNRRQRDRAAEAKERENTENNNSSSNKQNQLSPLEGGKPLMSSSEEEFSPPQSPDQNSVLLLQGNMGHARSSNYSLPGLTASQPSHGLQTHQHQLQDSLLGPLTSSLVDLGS
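Six1/Eya2 binding was read as AlphaScreen signal after compounds were pinned into GST-Six1 plus His-tagged Eya2 (5X stock 250/500 nM) in pH 8.0 Tris/NaCl/TCEP buffer, beads added, then incubated 1 h, 37 C, dark.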
DT40 TDP1 no CPT: qHTS for Inhibitors of human tyrosyl-DNA phosphodiesterase 1 (TDP1): qHTS in cells in absence of CPT; Potency, µM (doses to about 46.2 µM), hits mostly inhibitors; DT40 Tdp1-/- hTDP1 cells, no CPT, ATP luminescence, 48 h; AID 686978, 2013; 15% of 420,000 active; further: nearly all actives have a fitted effect of over 55% in size
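Chicken DT40 Tdp1-/- cells complemented with human TDP1, screened without camptothecin (DMSO vehicle only), 400 cells/well. Compounds pin-transferred, cells incubated at 37 °C for at least 48 hr. Growth read as ATP-dependent luminescence (CellTiter-Glo, 30 min at RT).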
TDP1 block: TDP1 (human) enzyme inhibition. Q9NUW8. recombinant TDP1, AlphaScreen DNA substrate cleavage. Potency, µM (series often up to 130 µM), usual class: inhibitors. 0.28% of 350,000 active. AID 485290; further: nearly all actives have a fitted effect of over 40% in size
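Recombinant human Tdp1 (E. coli-expressed, 1 nM final) preincubated with compounds 15 min at room temperature, then 5'-biotin/3'-phosphotyrosine-FITC DNA substrate (15 nM final) added for 5 min. AlphaScreen beads (10 ug/ml final) added 10 min; cleavage lowers signal.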
TDP1 cell CPT: growth inhibition of DT40 Tdp1-/-;hTDP1 cells with camptothecin (screen for TDP1 inhibitors); chicken DT40 Tdp1-/-;hTDP1 cells + 20 nM CPT, ATP luminescence, 48 h; Potency, µM (doses to about 46.2 µM), most hits filed as inhibitors; 12% of 420,000 active; further: nearly all actives have a fitted effect of over 55% in size
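Cell growth measured by CellTiter-Glo luminescence after a minimum 48 h, 37 C compound exposure with 20 nM CPT in Tdp1-knockout DT40 cells stably expressing hTDP1, seeded 400/well; qHTS titration format.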
IL1B secr inh: inflammasome signaling inhibition, IL-1 beta readout. 4.7% of 360,000 active. activity change, % at 57.5 µM. THP-1 LPS/ATP IL-1B secretion, AlphaLISA, 16 h; active compounds read low. AID 743279; in the data active means activity change below about -50%; inconclusive means mostly about -30% to -49%
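THP-1 cells pretreated 1 hr with compounds (up to 57.5 uM final), then stimulated with LPS (250 ng/mL final) plus ATP (1.25 mM final); secreted IL-1B measured by AlphaLISA after 16 hr, decreased signal indicating inhibition.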
Hits are given with their value; n = inactive; u = inconclusive; x = no result shown. Unless noted, the call rests on the fitted dose curve; in most records, active means well fitted curve in the direction sought with a large enough effect; inconclusive means small, poorly fitted or top-dose-only effect, or another doubt; inactive means no such curve, though single readings can be large; an effect the other way counts as inactive or inconclusive.

SMILES	CtBP-E1A inh	Six1-Eya2 inh	DT40 TDP1 no CPT	TDP1 block	TDP1 cell CPT	IL1B secr inh
COc1cccc(C(=O)Nc2ccccc2)c1	n	n	n	n	n	n
COc1cccc(-c2nc(NCCN3CCOCC3)c3ccccc3n2)c1O	u	u	18µM	n	15µM	n
COc1ccc(-n2c(COc3cccc4ccccc34)nnc2SCC#N)cc1	n	n	u	n	u	n
O=C1CC(NNc2ccccc2)C(=O)N1c1ccccc1 (stereo not drawn)	n	n	n	n	n	n
CCOC(=O)c1cc(-c2ccccc2)sc1NC(=O)C(C)C	n	n	u	n	n	n
Cc1ccc2c(CN3CCN(S(=O)(=O)c4ccc(Cl)cc4)CC3)cc(=O)oc2c1C	n	n	16µM	n	u	n
CC1CCC(NC(=O)CN2C(=O)NC3(CCCCCC3)C2=O)CC1 (stereo not drawn)	n	n	n	n	n	n
Cc1ccc(-n2c(O)c(C=NCc3ccccn3)c3ccccc3c2=O)cc1C	x	n	26µM	n	8.2µM	-67
COc1ccc(/C=C/c2nc3ccccc3c(=O)n2-c2cccc(C(F)(F)F)c2)cc1	x	x	12µM	n	5.8µM	x
CC(=O)Nc1cc(C(=O)Nc2ccc3c(c2)N(C)C(=O)c2ccccc2S3)ccc1C	x	x	0.92µM	n	1.64µM	x
Cc1cccc(C)c1-n1nnnc1C(c1ccccc1OC(F)(F)F)N1CCN(C/C=C/c2ccccc2)CC1 (stereo not drawn)	n	n	21µM	x	u	n
COc1ccc(/C=C\c2nc(=O)c3ccccc3o2)cc1	-69	n	7.3µM	n	u	n
CC(C)NC(=O)COc1cccc2ccccc12	n	n	n	n	n	n
COc1ccc(N2CCN(C(=O)C(C)(C)Oc3ccc(Cl)cc3)CC2)cc1	u	u	u	n	u	n
Cc1cc(C(=O)NCc2ccco2)sc1C	n	n	n	n	n	n
Cc1cccc(C)c1OCC(=O)Nc1cccc(S(=O)(=O)N2CCCCCC2)c1	n	n	20.6µM	x	20.6µM	n
O=S1(=O)CC/C(=N/Nc2ccccn2)c2cc(F)ccc21	n	n	u	n	u	n
CCN(CC)c1ccc(/C=C/c2ccnc3ccccc23)cc1	x	x	18µM	x	u	x
COc1ccc(Cl)cc1NC(=O)C1CCCN(c2ncnc3c2nc2n3CCCCC2)C1 (stereo not drawn)	n	n	8.2µM	n	8.2µM	n
O=C(NNC(=O)C12CC3CC(CC(C3)C1)C2)[C@@H]1C[C@H]1c1ccccc1	n	n	n	n	n	n
O=C1CC(c2ccc(Cl)cc2)c2cc3c(cc2N1)OCCO3 (stereo not drawn)	x	x	u	n	u	x
Cc1nnc(N2CCCC(C(=O)Nc3ccccc3C(F)(F)F)C2)c2nn(-c3ccccc3)c(C)c12 (stereo not drawn)	x	x	18.4µM	n	18.4µM	x
Cc1ccc(C)c(NC(=O)CSc2cn(CC(=O)N3CCCCC3)c3ccccc23)c1	x	x	u	n	u	x
Cc1ccc(S(=O)(=O)N2CCOCC2)cc1NC(=O)COC(=O)c1ccco1	n	n	n	x	n	n
COc1cc(/C=N/NC(=O)c2cc(-c3ccccc3)nc3ccccc23)ccc1O	n	n	u	x	u	n
SMILES	CtBP-E1A inh	Six1-Eya2 inh	DT40 TDP1 no CPT	TDP1 block	TDP1 cell CPT	IL1B secr inh
COc1ccc(CCNC(=O)CN2CCN(Cc3ccc(F)cc3)C2=O)cc1OC	n	n	u	n	u	n
CC=C1OC(n2cnc3c(N)ncnc32)C(O)C1O (stereo not drawn)	n	n	u	x	u	n
CCOc1ccc(CNC(=O)Cc2ccc(NC(=O)N3CCCCc4ccccc43)cc2)cc1OC	x	x	u	n	u	x
CCCCN1C(=O)C(CC(=O)NCc2cccc3ccccc23)CC(C(=O)N2CCCCCC2)=C1C (stereo not drawn)	n	n	u	x	u	-55
CCCCOc1cccc(C2C(C(=O)c3ccc(C)o3)=C(O)C(=O)N2Cc2ccco2)c1 (stereo not drawn)	x	x	x	n	x	x
Cc1ccc(C)c(N2C(=O)N(Cc3cccc(C(F)(F)F)c3)c3ccccc3S2(=O)=O)c1	x	x	u	n	u	x
Cc1ccccc1CNC(=O)c1oc2c(c1C)-c1nn(Cc3ccc(Cl)cc3)cc1CC2	x	x	16.4µM	n	u	x
C=CCOc1cc(Cl)ccc1C(=O)NCCN(CC)CC	x	x	n	x	n	x
O=C(CSc1nc(-c2ccccc2)c(-c2ccccc2)o1)N1CCCCC1	n	n	u	x	u	n
Cc1cc(C)c(C)c(S(=O)(=O)N2CCN(c3ncnc4ccccc34)CC2)c1C	x	n	8.2µM	n	10µM	n
O=[N+]([O-])c1ccc(NN=C2CC3CCC2C3)c([N+](=O)[O-])c1 (stereo not drawn)	n	n	16µM	x	18µM	n
O=S(=O)(Nc1cccnc1)c1cccc(C(F)(F)F)c1	n	n	n	n	n	n
COc1ccccc1S(=O)(=O)N1CCN(S(=O)(=O)c2ccccc2C#N)CC1	n	n	n	n	n	n
O=C1OCC(Cn2c3ccccc3c3ccccc32)O1 (stereo not drawn)	n	n	n	n	n	n
Cc1nc(C)c(-c2csc(Nc3cccc(O)c3)n2)s1	n	n	23µM	n	u	u
O=C1N(Cc2ccccc2)c2ccc(Cl)cc2C12OCCO2	n	n	n	x	n	n
COc1cc(C2C(C#N)=C(N)Oc3c2ccc2ccccc32)ccc1OCC(=O)Nc1ccccc1C (stereo not drawn)	n	n	26µM	n	21µM	n
O=CC(=O)c1ccccc1	n	n	16.4µM	n	u	n
CC1Cc2ccccc2N1C(=O)COc1nc2ccccc2nc1N1CCOCC1 (stereo not drawn)	n	n	9.2µM	n	7.3µM	n
Cc1cc2oc(=O)cc(CN(C)Cc3ccccc3)c2cc1C(C)C	n	n	u	x	u	n
Cc1ccccc1OCCNc1cc(N2CCN(CCO)CC2)ccc1[N+](=O)[O-]	n	n	u	n	u	-76
